Screening data: PubChem, several laboratories
Jurkat NFkB inh – lowers PMA/ionomycin-induced NF-kB signal in Jurkat cells | PMA/ionomycin-induced NF-kB luciferase reporter, luminescence | inhibition, % at 4 µM | 0.53% of 330,000 active | AID 435003; in the data active = inhibition above about 50%
TMEM16A act – activators or potentiators of mouse TMEM16A chloride channel. Q8BHY3. HEK293 TMEM16A/YFP-H148Q/I152L, iodide quench fluorescence; active compounds read low. B-score at 10 µM. 0.3% of 340,000 active;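 active = fluorescence-ratio B-score plate-corrected deviation score at least 3 library SD below zero, with starting fluorescence score within 5 deviations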;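 note: channel opened by trigger with iodide after compound preincubation; score built on the fluorescence ratio of max minus min over baseline; more negative score means more quench and so TMEM16A activation or potentiation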
KLF5 inhibitor – inhibitors of KLF5 expression | DLD-1 KLF5 promoter-luciferase reporter, luminescence | 0.23% of 290,000 active | inhibition, % at 5 µM;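 active = inhibition above a per-plate limit of that plate's mean compound inhibition plus 3 SD, cut at about 60% in these data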;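 note: 0% = DMSO wells and 100% = LY294002 at 200 µM; higher means less KLF5 promoter-driven luciferase light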
697 NFkB inh – lowers PMA/ionomycin-induced NF-kB signal in 697 B cells. 697 B-cell NF-kB luciferase reporter, 16 h. inhibition, % at 4 µM. 0.33% of 330,000 active. AID 435022; in the data active = inhibition above about 35%
aSyn UTR inh – 5' untranslated region of α-synuclein, MLPCN primary screen; alpha-synuclein 5'UTR reporter, inhibitor activity; inhibition, % (tested at 7.5 µM); 0.82% of 300,000 active; AID 1813; in the data active = inhibition above about 60%;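 note: H4 neuroglioblastoma cells stably carrying SNCA 5'UTR luciferase fusion; 0% = DMSO wells and 100% = positive control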
ANO1 block – blocks the mouse calcium-activated chloride channel TMEM16A; Q8BHY3; HEK293 TMEM16A/YFP iodide influx fluorescence, ionomycin; normalized B-score (activity score, 25-100; higher = stronger inhibition) at 10 µM; 1.2% of 310,000 active;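 active = ratio plate-corrected score three or more library SD toward inhibition, starting fluorescence score within five deviations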;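 note: score derived from kinetic fluorescence span divided by baseline fluorescence per well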
* marks the source's active call; other numbers are inactive results. Shown are actives, neighbours in structure and some others; about 2.5% of the full set was active somewhere.

For CC(C)c1ccc(S(=O)(=O)Nc2ccc3c(c2)OCO3)cc1 the results were Jurkat NFkB inh -14.6, TMEM16A act inactive and 697 NFkB inh 0.2.
Screening COc1ccccc1C(CNC(=O)c1oc2ccccc2c1C)N1CCCC1 (stereo unspecified) returned Jurkat NFkB inh -12.5, TMEM16A act inactive and 697 NFkB inh 0.6.
CCN(CC)c1ccc(CNc2nc3ccccc3n2CCN2CCCCC2)cc1 was read as Jurkat NFkB inh 9.8, TMEM16A act inactive, KLF5 inhibitor -27.1, 697 NFkB inh -41.4, aSyn UTR inh -5.6 and ANO1 block 100*.
Screening O=S(=O)(Cc1cc(Cl)nc(-c2ccccc2)n1)c1ccccc1 returned Jurkat NFkB inh 0.4, TMEM16A act inactive, KLF5 inhibitor -6.2, 697 NFkB inh 10.6, aSyn UTR inh -1.5 and ANO1 block inactive.
For CC1(C)Cc2c(sc(NC(=O)COc3ccc(Cl)cc3Cl)c2C(N)=O)C(C)(C)N1 the results were Jurkat NFkB inh 8.1, TMEM16A act inactive, KLF5 inhibitor -14.1, 697 NFkB inh -19.5, aSyn UTR inh 62.1* and ANO1 block inactive.
For CN1CCC(C(=O)C(=O)O)C1=O (stereo unspecified) the results were TMEM16A act inactive.
For O=C1N[C@@H](Cc2cn(S(=O)(=O)c3ccc(F)cc3)c3ccccc23)C(=O)N[C@H]1Cc1ccccc1 the results were Jurkat NFkB inh 8.4, 697 NFkB inh 24.3, aSyn UTR inh -3.2 and ANO1 block inactive.
Oc1cccc2c(NC(=S)Nc3ccc(SC(F)F)cc3)cccc12 was read as Jurkat NFkB inh 9.9, TMEM16A act inactive, KLF5 inhibitor -28.6, 697 NFkB inh -77.8, aSyn UTR inh -49.6 and ANO1 block 100*.
`CN(C)C(CNS(=O)(=O)c1ccc(Cl)cc1F)c1ccco1` (stereo unspecified) gave Jurkat NFkB inh 4.3, TMEM16A act inactive and 697 NFkB inh 9.2.
Screening CC(C)NC(=O)N(C)C[C@H]1Oc2ccc(NC(=O)C3CC3)cc2C(=O)N([C@H](C)CO)C[C@@H]1C returned Jurkat NFkB inh -16.1, TMEM16A act inactive and 697 NFkB inh -2.7.
`O=[N+]([O-])c1cc(C(F)(F)F)cc([N+](=O)[O-])c1NCCNC(=S)Nc1ccc(Cl)c(Cl)c1` gave Jurkat NFkB inh 6.8, TMEM16A act inactive, KLF5 inhibitor -20.6, 697 NFkB inh -11.9, aSyn UTR inh 18.1 and ANO1 block 100*.
`c1ccc(-n2ncc3c(N4CCCCC4)ncnc32)cc1` gave Jurkat NFkB inh -57.4, TMEM16A act inactive, KLF5 inhibitor 7.7, 697 NFkB inh -143.8, aSyn UTR inh 94.5* and ANO1 block inactive.
`COc1ccc(Nc2nc(-c3ccccc3)c(C(=O)Nc3cccnc3)s2)cc1` gave Jurkat NFkB inh -19.1, TMEM16A act inactive, KLF5 inhibitor -6.9, 697 NFkB inh -14.1, aSyn UTR inh -23.8 and ANO1 block inactive.
CCOC(=O)C1=C(COC(=O)COc2ccc(C(=O)CC)cc2)NC(=O)NC1C (stereo unspecified) was read as Jurkat NFkB inh -0.4, TMEM16A act inactive, 697 NFkB inh 6.4, aSyn UTR inh -9.6 and ANO1 block 100*.
CC(C)(C)c1ccc(C2=CC(c3ccccc3)n3ncnc3N2)cc1 (stereo unspecified) was read as Jurkat NFkB inh -4.3, TMEM16A act inactive, 697 NFkB inh -4.3, aSyn UTR inh -58.3 and ANO1 block 100*.
`CCOC(=O)C1=C(SCC(=O)Nc2ccccc2)NC(=O)C(C#N)C12CCCCC2` (stereo unspecified) gave Jurkat NFkB inh -2.1, TMEM16A act -31.3*, KLF5 inhibitor -5.5, 697 NFkB inh 16.8, aSyn UTR inh 13.2 and ANO1 block inactive.
`Cc1nc2[nH]c(=O)n(O)c(=O)c2s1` gave TMEM16A act inactive.
For COC(=O)Nc1nc(-c2ccccc2)c(C(=O)c2ccccc2)s1 the results were Jurkat NFkB inh 41.0, TMEM16A act inactive, KLF5 inhibitor 53.0, 697 NFkB inh -16.4, aSyn UTR inh 100.0* and ANO1 block inactive.
For COc1ccc(NC(=O)CC2Nc3cc(C)c(C)cc3NC2=O)c([N+](=O)[O-])c1 (stereo unspecified) the results were Jurkat NFkB inh -4.6, TMEM16A act -4.97*, KLF5 inhibitor 5.2, 697 NFkB inh 5.3, aSyn UTR inh 1.5 and ANO1 block inactive.
For COc1ccc(N2C(=O)C3CCCN3C2c2ccc(C)o2)cc1Cl (stereo unspecified) the results were Jurkat NFkB inh 0.7, TMEM16A act inactive, KLF5 inhibitor -12.3, 697 NFkB inh 17.3, aSyn UTR inh -19.9 and ANO1 block 25*.
For COc1ccc(-c2noc(N3CCC(C(=O)N(C)c4ccccc4)CC3)n2)cc1 the results were Jurkat NFkB inh 9.4, TMEM16A act inactive, KLF5 inhibitor 12.2, 697 NFkB inh 9.3, aSyn UTR inh -18.6 and ANO1 block inactive.
For CCc1ccc(CC2S/C(=C(\C#N)C(C)=O)NC2=O)cc1 (stereo unspecified) the results were Jurkat NFkB inh -6.5, TMEM16A act inactive, KLF5 inhibitor -5.7, 697 NFkB inh -183.8, aSyn UTR inh 19.7 and ANO1 block 100*.
Oc1c(Cl)cc(Cl)cc1/C=N/Nc1ncc(Br)cn1 was read as Jurkat NFkB inh 33.1, TMEM16A act inactive, KLF5 inhibitor -38.1, 697 NFkB inh 11.0, aSyn UTR inh 42.9 and ANO1 block inactive.
For Cc1onc(-c2c(Cl)cccc2Cl)c1C(=O)N/N=C(\N)COc1ccc(Cl)cc1 the results were Jurkat NFkB inh 10.0, TMEM16A act inactive, KLF5 inhibitor -12.3, 697 NFkB inh -21.9, aSyn UTR inh 89.3* and ANO1 block inactive.
`O=C(Nc1ccc(N2CCCCCC2)cc1)c1ccccc1Cl` gave Jurkat NFkB inh -25.9, TMEM16A act inactive, KLF5 inhibitor -139.3, 697 NFkB inh -104.1, aSyn UTR inh -252.4 and ANO1 block inactive.
For COc1ccc(CN(C)C(=O)c2cccc(S(=O)(=O)N3CCCc4ccccc43)c2)c(OC)c1OC the results were TMEM16A act inactive.
Screening O=C(C[n+]1ccc(-c2ccccc2)cc1)Nc1ccc([N+](=O)[O-])cc1 returned Jurkat NFkB inh -3.7, TMEM16A act inactive, KLF5 inhibitor -2.8, 697 NFkB inh 6.1, aSyn UTR inh 8.9 and ANO1 block inactive.
`COc1ccc2[nH]c3c(=O)n(/N=C/[C@H]4C(C)C=C(C)CC4C)c(=O)[nH]c3c2c1` (stereo partly specified) gave Jurkat NFkB inh 1.7, TMEM16A act -15.8*, KLF5 inhibitor 5.4, 697 NFkB inh 2.4, aSyn UTR inh -14.3 and ANO1 block inactive.
O=C(NCc1cccs1)c1nc2c(nnn2Cc2ccccc2Cl)c(=O)[nH]1 was read as TMEM16A act inactive, KLF5 inhibitor 18.9, aSyn UTR inh 77.0* and ANO1 block inactive.
For COc1cccc(NC(=O)c2nc3ncccn3n2)c1 the results were Jurkat NFkB inh 5.8, TMEM16A act -5.4*, KLF5 inhibitor 42.9, 697 NFkB inh 15.5, aSyn UTR inh -44.7 and ANO1 block inactive.
